Where “and” joins values, the source holds several entries; their conditions need not be identical. Identical values can stand only once. Calls of active or inactive are those of the source.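 Rule for the calls, unless noted: active = compounds whose cell count with miR-34 switched on is under 0.7 times the count with it off; inactive = the rest.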

Assay [1] is described as follows: yeast 75Q aggregation reduction – 75Q-TubU reporter (AID 1593). To be noted: Yeast 75Q polyglutamine aggregation reporter.
Assay [2] is described as follows: blockers of cytochrome c efflux from mitochondria – biochemical, purified mitochondria (AID 1603).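 Note: mouse liver mitochondria challenged with calcium chloride; signal normalized to the plate average as 100%.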 To be noted: stronger effect = lower value.
Assay [3] in a line: polyglutamine aggregate formation blockers (AID 1604). To be noted: polyglutamine-induced protein aggregation inhibition assay; stronger effect = higher value; tested at 2.5 µM.
Assay [4] can be described thus: Wnt pathway potentiators raising nuclear beta-catenin – imaging, WNT3A-conditioned medium, mouse C2C12, NPC library, primary screen (AID 1117326; in the data active = nuclear beta-catenin stimulation mostly above about 4.2%, no sharp cut-off; inactive = mostly below about 10%). To be noted: stronger effect = higher value.
A short description of assay [5]: stimulators of insulin release from INS-1E, primary screen, cell-based, 5 mM glucose, NPC library (AID 1117329;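 active = compound raises insulin release from rat beta cells at 5 mM glucose, no numeric limit stated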). To be noted: rat INS-1E insulin secretion, at 10 µM, stronger effect = higher value.
A short description of assay [6]: growth inhibition of GSK3B-pretreated HCT116 cells – cell-based, CellTiter-Glo, 0.2 to 20 µM (AID 1117336;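 active = compounds lowering colon cancer cell viability after pretreatment blocking the GSK3B kinase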). To be noted: HCT116 viability after GSK3B inhibitor, at 20 µM, stronger effect = higher value.
A short description of assay [7]: inhibition of endothelial tube formation, primary screen, imaging, VEGF stimulated, CD31 staining, tube area, NPC library (AID 1117340;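 active = compound that reduces growth-factor-driven endothelial tube area in a mixed cell culture, no cutoff stated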). To be noted: VEGF-stimulated ADSC/ECFC co-culture, at 10 µM, stronger effect = higher value.
Assay [8] in a line: GLP1 release stimulators, primary, NCI-H716, NPC library (AID 1117341;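 active = compound raises GLP1 secretion from the human gut endocrine cells, with no numeric limit stated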). To be noted: NCI-H716 cells, at 10 µM, stronger effect = higher value.
Assay [9] is described as follows: HCT116 colon cancer cell growth inhibition, primary screen, CellTiter-Glo luminescence, NPC library (AID 1117342;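 active = compounds that lower survival of HCT116 colon cancer cells in the luminescence readout, no numeric limit stated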). To be noted: at 20 µM (top of the series). On the technique in general: In ATP-based viability assays light output follows the ATP content of the culture.
Assay [10] in a line: reduced SW480 viability measured with CellTiter-Glo, NPC library, primary (AID 1117343;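 active = compounds that lower viability of the colon cancer cells in the luminescence readout, with no numeric limit stated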). To be noted: CellTiter-Glo luminescence; at 20 µM (top of the series).
Assay [11] is described as follows: NPC library primary testing for decreased DLD-1 cell viability via CellTiter-Glo (AID 1117346;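 active = compounds that lower survival of DLD-1 colon cancer cells in the luminescence readout, no cutoff given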). To be noted: DLD-1 viability, CellTiter-Glo luminescence; at 20 µM (top of the series).
Assay [12] addresses 6-phosphogluconate dehydrogenase, decarboxylating (Homo sapiens) (UniProt P52209). Nature of the assay: inhibition of human phosphogluconate dehydrogenase – biochemical, recombinant enzyme, NADPH absorbance, primary screen (AID 1159550;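 active = at least 20% inhibition of 6-phosphogluconate dehydrogenase activity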). To be noted: recombinant 6PGD, NADPH absorbance 341 nm; at 10 µM; stronger effect = higher value.
The nature of assay [13]: EMT-state selective cytotoxicity in co-culture – imaging, PC-3E GFP, TEM4-18 mCherry, primary screen (AID 1345086;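 active = compounds killing one labelled cell type while sparing the other, by normalised counts and ratio limits, not self-fluorescent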;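 for all read-outs here: cells exposed to compound for 72 h before imaging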;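 for red/green cell ratio (normalised): normalised mesenchymal count divided by normalised epithelial count so high means epithelial killing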). To be noted: PC-3E GFP / TEM4-18 mCherry co-culture, imaging cell counts, at 1 µM; for red/green cell ratio (normalised): actives lie on both sides.
Assay [14] relates to Aerobactin synthetase IucA (Klebsiella pneumoniae hvKP1). Put plainly: IucA enzyme inhibition, primary screen, biochemical, Spectrum library (AID 1346200; call rule not given here;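 note: 100% = wells without compound and 0% = wells lacking enzyme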). To be noted: malachite green pyrophosphate, A620, at 8 µM, stronger effect = lower value.
Assay [15] is described as follows: viability loss with induced miR-34 in A549 – imaging, A549 dox-inducible miR-34, nuclei and caspase counts, primary screen (AID 1347080). To be noted: A549 miR-34 inducible, Hoechst nuclei count, 48 h.
The nature of assay [16]: MELAS cybrid and Rieske KO viability enhancers – cell-based, MELAS cybrids, Rieske KO mouse fibroblasts, CellTiter-Glo, primary screen (AID 1508586;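 active = mean z-score across replicates of 1.96 or higher in either the MELAS or the Rieske mutant cell line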;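 note: z relative to plate mean and SD of compound and empty wells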). To be noted: low glucose.
In assay [17] the target is NAD(+) hydrolase SARM1 (Homo sapiens) (UniProt Q6SZW1). Put plainly: blocking NAD cleavage by SARM1 SAM-TIR – cell lysate, NAD-Glo luminescence (AID 1508614;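 active = compound whose remaining NAD level is above about 45 nM, limit read from the data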;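 note: higher remaining NAD means stronger inhibition of SARM1 NADase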). To be noted: SAM-TIR HEK293T lysate NADase, at 1 µM, stronger effect = higher value.
Chain of NAD(+) hydrolase SARM1 (Homo sapiens) (Q6SZW1 whole entry, looked up, the tested form may be a part): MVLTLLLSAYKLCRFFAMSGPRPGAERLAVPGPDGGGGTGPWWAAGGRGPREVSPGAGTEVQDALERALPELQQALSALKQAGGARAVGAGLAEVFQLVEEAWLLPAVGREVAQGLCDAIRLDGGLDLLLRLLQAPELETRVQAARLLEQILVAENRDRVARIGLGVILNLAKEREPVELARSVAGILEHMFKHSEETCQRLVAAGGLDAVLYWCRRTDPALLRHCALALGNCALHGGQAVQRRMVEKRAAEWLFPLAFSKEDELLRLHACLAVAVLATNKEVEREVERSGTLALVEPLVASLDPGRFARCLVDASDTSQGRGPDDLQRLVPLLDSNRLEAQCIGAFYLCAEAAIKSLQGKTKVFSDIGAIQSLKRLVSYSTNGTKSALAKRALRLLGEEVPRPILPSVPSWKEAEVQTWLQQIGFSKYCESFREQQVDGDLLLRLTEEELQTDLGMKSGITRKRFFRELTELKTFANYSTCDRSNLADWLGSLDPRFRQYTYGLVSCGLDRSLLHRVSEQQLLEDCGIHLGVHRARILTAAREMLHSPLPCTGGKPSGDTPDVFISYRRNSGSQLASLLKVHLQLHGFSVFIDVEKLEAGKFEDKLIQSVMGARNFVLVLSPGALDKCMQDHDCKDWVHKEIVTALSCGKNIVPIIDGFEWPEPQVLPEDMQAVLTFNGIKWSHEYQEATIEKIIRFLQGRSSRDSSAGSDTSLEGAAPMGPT
The target in assay [18] is Mitogen-activated protein kinase 7 (Homo sapiens) (UniProt Q13164). Put plainly: Gal4-ERK5 driven luciferase induction – cell-based, HTS, primary screen (AID 1508626;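 active = luciferase signal above three times the same-plate solvent-only control wells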;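 note: luciferase driven by Gal4-ERK5 fusion binding five Gal4 sites before minimal TATA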). To be noted: HeLa Gal4-ERK5 transactivation, 18 h, at 5 µM, stronger effect = higher value.
Chain of Mitogen-activated protein kinase 7 (Homo sapiens) (Q13164 whole entry, looked up, the tested form may be a part): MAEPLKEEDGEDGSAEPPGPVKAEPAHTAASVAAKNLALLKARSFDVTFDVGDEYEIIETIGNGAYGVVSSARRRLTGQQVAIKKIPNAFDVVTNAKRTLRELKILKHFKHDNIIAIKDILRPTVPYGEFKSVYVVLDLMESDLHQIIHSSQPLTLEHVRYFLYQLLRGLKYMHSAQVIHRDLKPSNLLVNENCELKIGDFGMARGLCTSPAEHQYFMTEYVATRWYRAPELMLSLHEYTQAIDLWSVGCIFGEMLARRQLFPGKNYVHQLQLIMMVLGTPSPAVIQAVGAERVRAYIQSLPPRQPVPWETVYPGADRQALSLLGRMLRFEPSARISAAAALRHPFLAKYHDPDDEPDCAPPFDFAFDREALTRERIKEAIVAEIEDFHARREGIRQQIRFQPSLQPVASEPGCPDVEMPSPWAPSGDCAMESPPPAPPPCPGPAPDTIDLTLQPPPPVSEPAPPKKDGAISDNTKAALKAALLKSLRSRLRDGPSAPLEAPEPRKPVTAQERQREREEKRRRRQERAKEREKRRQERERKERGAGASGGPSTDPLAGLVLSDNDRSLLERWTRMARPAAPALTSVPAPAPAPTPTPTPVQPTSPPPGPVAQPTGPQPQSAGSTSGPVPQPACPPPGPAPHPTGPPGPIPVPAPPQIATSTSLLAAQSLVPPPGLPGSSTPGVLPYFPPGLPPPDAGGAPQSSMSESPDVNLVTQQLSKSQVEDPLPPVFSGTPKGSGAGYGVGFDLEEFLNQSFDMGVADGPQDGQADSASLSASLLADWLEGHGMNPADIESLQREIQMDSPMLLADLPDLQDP
Assay [19] can be described thus: galactose survival enhancers in mitochondrial complex I cybrids – cell-based, galactose medium, ATP luminescence, primary screen (AID 1645843;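 active = z-score of at least 1.8 in each of two replicates, scored against plate mean and spread of sample wells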;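 note: positive z means more ATP and so rescue of galactose-driven cybrid death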). To be noted: complex I mutant cybrid cells, 72 h, stronger effect = higher value.
The nature of assay [20]: P. berghei load reduction in hepatocytes – cell-based, HepG2, luciferase luminescence, HepG2 viability, primary screen (AID 624349; in the data active = parasite load remaining mostly below about 12%, no sharp cut-off; inactive = mostly above about 10%;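 note: 100% = mean of DMSO negative control wells on the same plate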). To be noted: P. berghei liver stage in HepG2, luciferase luminescence, concentration not given here; parasite load remaining: stronger effect = lower value; viability: measured here: HepG2 viability without parasites.
The mark [21] stands for this setting: measured here: epithelial PC-3E GFP cell survival.
[22] abbreviates: measured here: mesenchymal TEM4-18 mCherry cell survival.
Setting [23] is: measured here: relative caspase fold change +Dox/-Dox.
The mark [24] stands for this setting: measured here: total cells with miR-34 induction, stronger effect = lower value.
The mark [25] stands for this setting: measured here: total cells without miR-34 induction.
[26] abbreviates: MELAS cybrid survival, CellTiter-Glo 48 h, stronger effect = higher value.
The mark [27] stands for this setting: Rieske KO mouse fibroblast survival, CellTiter-Glo 72 h.

Chain of 6-phosphogluconate dehydrogenase, decarboxylating (Homo sapiens) (P52209 whole entry, looked up): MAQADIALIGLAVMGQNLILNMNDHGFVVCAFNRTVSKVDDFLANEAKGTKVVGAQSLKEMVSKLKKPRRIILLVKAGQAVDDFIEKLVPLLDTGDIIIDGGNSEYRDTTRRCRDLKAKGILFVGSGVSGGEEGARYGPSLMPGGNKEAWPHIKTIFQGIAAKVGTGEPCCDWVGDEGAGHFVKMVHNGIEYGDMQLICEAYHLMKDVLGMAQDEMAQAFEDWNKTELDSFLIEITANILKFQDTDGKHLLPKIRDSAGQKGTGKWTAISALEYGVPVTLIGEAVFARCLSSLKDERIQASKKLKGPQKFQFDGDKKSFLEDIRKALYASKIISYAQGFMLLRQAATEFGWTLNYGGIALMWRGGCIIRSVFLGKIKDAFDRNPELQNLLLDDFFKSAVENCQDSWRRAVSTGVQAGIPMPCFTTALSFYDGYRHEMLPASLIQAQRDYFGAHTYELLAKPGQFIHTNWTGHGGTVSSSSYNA

One may read the inhibition as the change of the read-out against control, counted positive when it falls. For the compound `CN(C)[C@@H]1C(=O)C(C(N)=O)=C(O)[C@@]2(O)C(=O)C3=C(O)c4c(O)cccc4[C@@](C)(O)[C@H]3[C@H](O)[C@@H]12`, in assay [1], the score turned out to be 0.9. Also, in [2], the cytochrome c release ratio was 0.99. In assay [3], this compound gave an inhibition of aggregation of 39.4%. Besides, the nuclear beta-catenin stimulation is -2.3% (inactive) in assay [4] (at 10 µM) and 0.1% in assay [4] (stimulation, at 2 µM). The insulin secretion stimulation in assay [5] was 1.4% (inactive). For the same compound, in assay [6], the viability decrease is 38.4% (inactive). In [7], the tube area decrease was 11.7% (inactive). For the same compound, in [8], the GLP1 secretion stimulation was -2.9% (inactive). Moreover, the inhibition of viability in assay [9] is 31.6% (inactive). Besides, the figures for the viability decrease (inhibition) in [10] and in [11] were 62.8% (active) and 14.3% (inactive), respectively. Also, the inhibition in assay [12] is -7.39% (inactive). For the same compound, the red/green cell ratio (normalised) in [13] is 0.97 (inactive). Further, the normalised cell number in [13] (setting [21]) turned out to be 1.02; in assay [13] (setting [22]), 0.99. Also, in [14], the activity remaining is 109% (inactive). In addition, the fold change in assay [15] (stronger effect = lower value) was 0.977 (inactive) and 0.919 (inactive) and 0.901 (inactive); in assay [15] (setting [23]) it was 0.839 and 0.936 and 1.89. Further, the cell count in assay [15] (setting [24]) was 8720 and 8430 and 10800; in assay [15] (setting [25]) it was 8930 and 9170 and 12000. The z-score in [16] (setting [26]) was -3.76 (inactive); in [16] (setting [27]) it was -2.32; in [19], -1.4 (inactive). Besides, the remaining NAD in [17] is 10 nM (inactive). In addition, the luciferase signal in [18] was 92 AU (inactive).
As to `CCC(C)(C)c1ccc(O)cc1`, the nuclear beta-catenin stimulation in [4] (at 10 µM) is 0.6% (inactive); in [4] (stimulation, at 2 µM), -0.2%. Moreover, in assay [5], the insulin secretion stimulation is -1% (inactive). Besides, the viability decrease in assay [6] is -20.2% (inactive). For the same compound, the tube area decrease in assay [7] was 9.4% (inactive). Moreover, the GLP1 secretion stimulation in assay [8] is 6.1% (inactive). The inhibition of viability in assay [9] was 0.6% (inactive). In addition, the viability decrease (inhibition) in assay [10] is -13% (inactive); in assay [11], -2.4% (inactive).
One may read the viability as a per cent measure of how many cells are alive, often set against a control. `CC(CCc1ccccc1)NC(C)C(O)c1ccc(O)cc1` (centres undefined) showed a score in assay [1] of 1.53. Also, the cytochrome c release ratio in assay [2] came out at 0.84. The compound further came in with an inhibition of aggregation in assay [3] of 63.6%. Further, the parasite load remaining in [20] was 75.2% (inactive) and 69.3% (inactive). Besides, the viability in [20] is 72.4% and 90.8%. Further, the nuclear beta-catenin stimulation in assay [4] (at 10 µM) is -0.2% (inactive); in assay [4] (stimulation, at 2 µM), -0.9%. Also, in [5], the insulin secretion stimulation is 43.4% (active). In addition, the viability decrease in [6] is -3.7% (inactive). For the same compound, the tube area decrease in [7] was 16.8% (inactive). The GLP1 secretion stimulation in assay [8] is -0.5% (inactive). Besides, the inhibition of viability in assay [9] was 16.9% (inactive). Further, the results for the viability decrease (inhibition) in [10] and in assay [11] were 24.3% (inactive) and -7.8% (inactive), respectively. Besides, the inhibition in assay [12] is 14.2% (inactive). The red/green cell ratio (normalised) in assay [13] was 1.03 (inactive). Moreover, the normalised cell number in assay [13] (setting [21]) is 1.2; in assay [13] (setting [22]), 1.24. Moreover, the activity remaining in assay [14] was 82.9% (inactive). In addition, the fold change in assay [15] (stronger effect = lower value) is 1.06 (inactive) and 0.798 (inactive); in assay [15] (setting [23]) it was 0.901 and 0.92. Besides, the cell count in [15] (setting [24]) is 10600 and 10000; in assay [15] (setting [25]), 10000 and 12600. Moreover, the z-score in [16] (setting [26]) was 0.615 (inactive); in assay [16] (setting [27]), -0.62; in assay [19], -0.555 (inactive). The remaining NAD in [17] was 10 nM (inactive). Further, in assay [18], the luciferase signal is 40 AU (inactive).
On to `CC(Cc1ccc(O)cc1)NCC(O)c1cc(O)cc(O)c1` (centres undefined), for which, in [1], the score was 1.05. Moreover, the cytochrome c release ratio in assay [2] stood at 1.18. The compound also gave an inhibition of aggregation in assay [3] of 70.4%. Moreover, the nuclear beta-catenin stimulation in assay [4] (at 10 µM) is -1.3% (inactive); in assay [4] (stimulation, at 2 µM) it was -0.9%. For the same compound, the insulin secretion stimulation in assay [5] was 0.5% (inactive). Also, the viability decrease in assay [6] was -4.2% (inactive). The tube area decrease in assay [7] is 18.4% (inactive). Besides, the GLP1 secretion stimulation in [8] is 1.7% (inactive). Further, the inhibition of viability in assay [9] is -2.93% (inactive). Also, the viability decrease (inhibition) in assay [10] was -0.4% (inactive); in [11], -21.3% (inactive). Moreover, the inhibition in assay [12] is -6.23% (inactive). Besides, the red/green cell ratio (normalised) in assay [13] was 1.06 (inactive). Besides, the normalised cell number came out at 0.97 in assay [13] (setting [21]) and 1.03 in [13] (setting [22]). The activity remaining in [14] was 110% (inactive). Besides, the fold change in [15] (stronger effect = lower value) was 1 (inactive) and 0.892 (inactive) and 0.893 (inactive); in assay [15] (setting [23]), 0.955 and 0.849 and 2.71. The cell count was 10100 and 8600 and 10800 in [15] (setting [24]); 10100 and 9640 and 12100 in assay [15] (setting [25]). For the same compound, the z-score is 0.566 (inactive) in [16] (setting [26]), 0.235 in assay [16] (setting [27]) and -0.085 (inactive) in [19]. Further, the remaining NAD in [17] was 10 nM (inactive). Besides, the luciferase signal in [18] is 48 AU (inactive).
